Experimental data: PubChem BioAssay
Unmarked numbers belong to inactive results. The source made the active and inactive calls. Cut-off read from the data, not from the text of the source, unless noted: active = inhibition above about 33%; inactive = the rest.

What was measured:
[1] = StAR promoter reporter inhibitors, counter-screen for LRH-1 inverse agonist project, cell-based, luminescence, high throughput (AID 651611; in the data active = inhibition above about 28%); settings: StAR promoter luciferase reporter counterscreen, at 3.6 µM, active compounds read high
[2] = target: Nuclear receptor subfamily 5 group A member 2 (Homo sapiens) (UniProt O00482); test: NR5A2 activity suppression in reporter cells – cell-based, luminescence, confirmation (AID 651613; in the data active = inhibition above about 42%;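 note: HEK293T cells co-transfected with LRH-1 and StAR promoter luciferase reporter; 0% = vehicle wells and 100% = parental cells lacking receptor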); settings: cell-based LRH-1 luciferase reporter, inverse agonism; at 3.6 µM; active compounds read high
[3] = target: Steroidogenic factor 1 (Homo sapiens) (UniProt Q13285); test: inverse agonism at SF1 nuclear receptor – cell-based, luminescence, high throughput, counter-screen for LRH-1 inverse agonist project (AID 651614; in the data active = inhibition above about 44%;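 note: cells cotransfected with StAR promoter reporter and SF1 expression vector; 0% = vehicle on cells with receptor and 100% = vehicle on cells lacking receptor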); settings: cell-based SF1 luciferase reporter, at 3.6 µM, active compounds read high
[4] = compounds suppressing VP16-driven luciferase signal – cell-based, luminescence, high throughput, counter-screen for LRH-1 inverse agonist project (AID 651615); settings: Gal4-VP16 luciferase reporter cells, at 3.6 µM, active compounds read high

Nuclear receptor subfamily 5 group A member 2 (Homo sapiens), sequence (O00482 whole entry, looked up): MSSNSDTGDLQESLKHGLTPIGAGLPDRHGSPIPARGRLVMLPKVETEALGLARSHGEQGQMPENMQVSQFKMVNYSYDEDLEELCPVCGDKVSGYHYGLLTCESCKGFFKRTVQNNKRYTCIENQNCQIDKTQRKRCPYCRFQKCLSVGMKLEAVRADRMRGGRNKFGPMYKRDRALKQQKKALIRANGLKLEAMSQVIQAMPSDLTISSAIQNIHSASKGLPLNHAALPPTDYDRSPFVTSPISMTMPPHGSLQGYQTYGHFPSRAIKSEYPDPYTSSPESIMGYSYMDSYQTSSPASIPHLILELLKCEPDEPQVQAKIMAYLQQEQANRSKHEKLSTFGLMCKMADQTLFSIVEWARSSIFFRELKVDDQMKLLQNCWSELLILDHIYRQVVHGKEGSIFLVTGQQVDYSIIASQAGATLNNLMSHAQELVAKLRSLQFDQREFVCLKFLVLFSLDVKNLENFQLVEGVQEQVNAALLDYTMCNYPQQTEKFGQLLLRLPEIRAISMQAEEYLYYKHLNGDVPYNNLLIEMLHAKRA
Steroidogenic factor 1 (Homo sapiens), sequence (Q13285 whole entry, looked up, the tested form may be a part): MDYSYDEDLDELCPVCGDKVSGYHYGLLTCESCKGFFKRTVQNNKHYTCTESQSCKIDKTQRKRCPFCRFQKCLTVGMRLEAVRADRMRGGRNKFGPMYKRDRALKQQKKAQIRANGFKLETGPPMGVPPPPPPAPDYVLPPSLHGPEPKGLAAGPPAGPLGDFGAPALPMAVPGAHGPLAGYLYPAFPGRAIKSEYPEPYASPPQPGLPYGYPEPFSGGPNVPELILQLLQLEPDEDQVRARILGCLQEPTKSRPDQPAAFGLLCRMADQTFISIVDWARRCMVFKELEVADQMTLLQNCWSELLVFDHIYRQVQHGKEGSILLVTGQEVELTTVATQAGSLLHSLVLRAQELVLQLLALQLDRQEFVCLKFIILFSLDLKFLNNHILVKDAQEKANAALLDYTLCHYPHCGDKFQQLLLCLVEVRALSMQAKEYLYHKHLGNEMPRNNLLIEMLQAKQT

Structure (SMILES) | inhibition [1] | inhibition [2] | inhibition [3] | inhibition [4]
Cc1no[n+]([O-])c1COc1ccc(/C=C2\NC(=S)NC2=O)cc1 | -5.62% | 48.3% (active) | 45.9% (active) | -19.4%
COc1ccc(NC(=O)CSc2ncnc3[nH]ncc23)cc1 | 7.25% | 60.5% (active) | 54.4% (active) | -6.96%
Cc1sc(NC(=O)C(C)C)c(C(=O)Nc2ccccc2)c1C | 13.2% | 50.2% (active) | 45.9% (active) | -9.75%
CS(=O)(=O)N1CCN(c2ccccc2NC(=O)c2ccc([N+](=O)[O-])o2)CC1 | 11.6% | 57.4% (active) | 55.3% (active) | -20.1%
COc1ccc(OC)c(C2NC(=O)c3sc(=S)n(-c4ccccc4)c3N2)c1 (stereo not drawn) | 10.5% | 53.5% (active) | 45.4% (active) | -4.35%
CC1(C)CC2CC(C)(CN2S(=O)(=O)c2ccc(C(=O)Nc3cccc(S(=O)(=O)N4CCOCC4)c3)cc2)C1 (stereo not drawn) | 13% | 59% (active) | 56.4% (active) | 56% (active)
Cc1ccc(NC(=O)CSc2nc3ncc(Br)cc3[nH]2)cc1C | 10.7% | 54.5% (active) | 54.1% (active) | 1.21%
COc1cc(C2c3cc4c(cc3OC(NNC(N)=S)C2C)OCO4)cc(OC)c1OC (stereo not drawn) | 49.2% (active) | 35.4% | 44.2% (active) | 14%
CC(=O)c1ccc(NC(=O)CN2C(=O)NC3(CCc4ccccc43)C2=O)cc1 (stereo not drawn) | 12.2% | 61.5% (active) | 49.3% (active) | -0.14%
CC(=O)c1ccc(-c2c(C)cc3oc(=O)cc(-c4ccccc4)c3c2C)cc1 | -6.71% | 57% (active) | 52.6% (active) | -3.38%
CCCN(CC(=O)Nc1ccc(C(C)=O)cc1)CC(=O)Nc1ccccc1C | 1.27% | 62.4% (active) | 56% (active) | 9.79%
CCCCNC(=O)CSc1nc2ccc(NC(=O)CSc3nnc(COc4ccccc4C)n3C)cc2s1 | 2.43% | 61.2% (active) | 61.3% (active) | -5.17%
CC1Cc2ccccc2N1C1=CC(=O)CC(C)(C)C1 (stereo not drawn) | 21.4% | 55.3% (active) | 51.9% (active) | -3.44%
COc1ccc2c(c1)/C(=C/c1cc(OC)c(OC)c(OC)c1)C(=O)N2 | 52% (active) | 51% (active) | 48.2% (active) | 41.6% (active)
O=C(c1c(F)c(F)c(F)c(F)c1F)N1CCN(c2cccc(C(F)(F)F)c2)CC1 | 7.83% | 49.5% (active) | 44% (active) | 11.4%
CCCc1nnc(SCC(=O)Nc2ccc(C(=O)OCC)cc2)o1 | 5.44% | 56.6% (active) | 60.7% (active) | -15.5%
COc1cccc(-c2cc(C(=O)Nc3ccncc3)c3ccccc3n2)c1 | 9.54% | 35.2% | 39.4% | -5.71%
O=C(Cc1ccccc1)N/N=C/c1ccc([N+](=O)[O-])s1 | 2.21% | 60% (active) | 62.1% (active) | -9.91%
Oc1cccc(Nc2nc(-c3ccccc3Cl)nc3ccccc23)c1 | 9.52% | 54.2% (active) | 48.3% (active) | -9.51%
Cc1ccccc1NC(=S)NCc1ccc2[nH]c3c(c2c1)CCCC3 | -0.36% | 17.9% | 28.9% | 9.36%
CN(C)c1ccc(C=c2c3ccccc3n3c2cc(-c2ccc(Cl)cc2)[n+]3C)cc1 | 5.51% | 102% (active) | 69% (active) | 86.3% (active)
O=C(CN1CCN(c2ccc([N+](=O)[O-])cc2)CC1)c1ccccc1 | 6.83% | 60.3% (active) | 48.5% (active) | 9.99%
O=C(NC1CCCCC1)c1ccc([N+](=O)[O-])o1 | 24.6% | 54.9% (active) | 54.4% (active) | -17.1%
O=C(C[C@H]1CC[C@@H]2[C@H](COC[C@H](O)CN2Cc2cccc(C(F)(F)F)c2)O1)NCCc1ccccc1 | 2.1% | 8.97% | 15.7% | 1.55%
Cn1cccc1C(=O)OCC(=O)N1CCN(c2ccccc2)CC1 | 2.85% | 32.7% | 35% | -18.1%
CCCCc1c(O)nc(SCC(=O)Nc2ccc3c(c2)CCC3)[nH]c1=O | 6.25% | 37.2% | 51.8% (active) | 0.43%

Structure (SMILES) | inhibition [1] | inhibition [2] | inhibition [3] | inhibition [4]
COc1cc(N)c(Cl)cc1C(=O)OCC(=O)N1c2ccccc2NC(=O)C1(C)C | 11.8% | 19.4% | 11.5% | -12.3%
O=C(Nc1nccs1)c1ccc(S(=O)(=O)NCC2CCCCC2)cc1 | 6.64% | 41.7% (active) | 42.4% | 33.3% (active)
Cc1cccc(OCC(=O)Nc2ccncc2)c1C | 6.9% | 60% (active) | 61.9% (active) | 36.1% (active)
COc1ccc(/C=N/NC(=O)c2cc(-c3ccc(C)cc3C)nc3ccccc23)cc1COC(C)=O | 1.71% | 52.8% (active) | 50.6% (active) | -17.4%
c1ccc(-c2nc(NCc3cccnc3)c3oc4ccccc4c3n2)cc1 | 19.2% | 62.4% (active) | 60.6% (active) | -22.9%
COc1cc(NC(=O)c2ccc([N+](=O)[O-])o2)ccc1NC(=O)c1ccco1 | 28.8% (active) | 62.5% (active) | 67% (active) | -17.9%
CC(=O)Nc1ccc(C2=CC(=O)CC(C)(C)C2)cc1 | 15.2% | 60.2% (active) | 55.8% (active) | -10.9%
Cc1ccc(CNC(=O)COc2ccc(C(=O)c3ccc(F)cc3)cc2)cc1 | 17.6% | 51% (active) | 35.8% | -11.9%
CCOc1ccc(CCNC(=O)COC(=O)c2cc(=O)[nH]c3ccccc23)cc1OCC | 8.79% | 53.2% (active) | 53.2% (active) | -8.43%
CC(=O)N1CCN(c2ccc(Oc3ccc([N+](=O)[O-])c(C(F)(F)F)c3)cc2)CC1 | 30.3% (active) | 68.3% (active) | 72.9% (active) | 57.5% (active)
Cc1ccc(S(=O)(=O)N2CCc3ccccc3CC2)cc1 | 39.2% (active) | 66.3% (active) | 56.7% (active) | 53.9% (active)
Cc1ccc(C2CC(C(F)(F)F)n3nc(C(=O)NCc4ccco4)cc3N2)cc1 (stereo not drawn) | 0.64% | 44.1% (active) | 44.8% (active) | -8.91%
Nc1nc(-c2ccccc2)[nH]c(=O)c1N=O | 18.9% | 54% (active) | 49.4% (active) | -10.9%
CCN1C(=O)c2cccc3c(S(=O)(=O)Nc4ccccc4O)ccc1c23 | 38.4% (active) | 34.1% | 36.2% | -88.6%
Cc1ccc(-c2nn3c(C)nnc3s2)cc1NC(=O)c1cccs1 | 17.1% | 67.5% (active) | 69.4% (active) | -15.2%
COc1ccc(CCNC(=O)COC(=O)c2cc(Cl)nc(Cl)c2)cc1 | 3.74% | 47.4% (active) | 51.4% (active) | -2.65%
Cn1c(=O)c2c(nc(CN3CCOCC3)n2CC(=O)c2ccccc2)n(C)c1=O | -4.41% | -0.49% | 1.97% | 5.48%
O=C(NCCN1C(=O)S/C(=C\c2ccc(OC(F)F)cc2)C1=O)c1cnccn1 | 44% (active) | 30.1% | 33.1% | 14.9%
CC1SC(C)C(=O)N(CC(=O)Nc2ccc3c(c2)OCO3)C1=O (stereo not drawn) | 8.81% | 49.1% (active) | 36.9% | -7.59%
O=C(c1ccc(=O)n(Cc2ccccc2)n1)N1CCN(C/C=C/c2ccccc2)CC1 | 2.26% | 52.9% (active) | 28% | 5.07%
COc1cccc(-c2cnc3c(NC(C)=O)cc(-c4ccc(S(C)(=O)=O)cc4)cn23)c1 | 15.6% | 53.3% (active) | 41.6% | -13.3%
Cc1ccc(C)c(NC(=O)CSc2nnc(-c3ccccc3)n2N)c1 | -26.9% | 53% (active) | 44.7% (active) | -20.5%
N#Cc1cc(Br)ccc1N=C1CCCN1c1ccccc1 | 2.82% | 44.5% (active) | 42.6% | 0.34%
CC(=O)N1CCN(c2ccc(NCc3ccc(C)cc3)cc2)CC1 | 1.04% | 34.2% | 33.7% | 1.11%
O=C(Nc1ccc(N2CCN(C(=O)c3cccs3)CC2)cc1)c1ccc([N+](=O)[O-])o1 | 43.4% (active) | 67.3% (active) | 70.4% (active) | 7.47%
CC1(C(=O)NCc2ccco2)Cc2c(-c3cccc(C(N)=O)c3)ccnc2O1 (stereo not drawn) | 49.6% (active) | 57.9% (active) | 59.3% (active) | -9.28%
